Screening results: PubChem, National Center for Advancing Translational Sciences (NCATS)
Shown are actives, neighbours in structure and some others; about 1.9% of the full set was active somewhere.
Menin-MLL FL inh: displaces fluorescein MLL peptide from human menin | Fluorescence polarization, fluorescein-MLL peptide displacement from menin | 290,000 tested, under 10 active | FP activity change, % at 61.4 µM; active = well fitted curve in the direction sought with a large enough effect in the polarisation, not every such curve was filed as active; inconclusive = small, poorly fitted or top-dose-only effect, or effect the other way, or a change in a side signal; inactive = no such curve, though single readings can be large or run the other way; the % refers to the polarisation; note: % of control where 0% means no effect
CXXC DNA block: inhibitors of human MLL CXXC domain-DNA interaction; 0.037% of 290,000 active; MLL-CXXC / FITC-HOXA9 DNA fluorescence polarization; Q03164; Potency, µM (top dose mostly 115 µM), for the others: at the top dose activity change, negative = inhibition, hits mostly inhibitors; active = well fitted inhibition curve with a large enough effect in the polarisation, with a control signal flat, not every such curve was filed as active; inconclusive = small, poorly fitted or top-dose-only effect, or effect the other way, or a change in a side signal; inactive = no such curve, though single readings can be large or run the other way; the % refers to the polarisation; note: potency is the fitted concentration of half-maximal effect
Target sequence (Q03164 whole entry, looked up, the tested form may be a part): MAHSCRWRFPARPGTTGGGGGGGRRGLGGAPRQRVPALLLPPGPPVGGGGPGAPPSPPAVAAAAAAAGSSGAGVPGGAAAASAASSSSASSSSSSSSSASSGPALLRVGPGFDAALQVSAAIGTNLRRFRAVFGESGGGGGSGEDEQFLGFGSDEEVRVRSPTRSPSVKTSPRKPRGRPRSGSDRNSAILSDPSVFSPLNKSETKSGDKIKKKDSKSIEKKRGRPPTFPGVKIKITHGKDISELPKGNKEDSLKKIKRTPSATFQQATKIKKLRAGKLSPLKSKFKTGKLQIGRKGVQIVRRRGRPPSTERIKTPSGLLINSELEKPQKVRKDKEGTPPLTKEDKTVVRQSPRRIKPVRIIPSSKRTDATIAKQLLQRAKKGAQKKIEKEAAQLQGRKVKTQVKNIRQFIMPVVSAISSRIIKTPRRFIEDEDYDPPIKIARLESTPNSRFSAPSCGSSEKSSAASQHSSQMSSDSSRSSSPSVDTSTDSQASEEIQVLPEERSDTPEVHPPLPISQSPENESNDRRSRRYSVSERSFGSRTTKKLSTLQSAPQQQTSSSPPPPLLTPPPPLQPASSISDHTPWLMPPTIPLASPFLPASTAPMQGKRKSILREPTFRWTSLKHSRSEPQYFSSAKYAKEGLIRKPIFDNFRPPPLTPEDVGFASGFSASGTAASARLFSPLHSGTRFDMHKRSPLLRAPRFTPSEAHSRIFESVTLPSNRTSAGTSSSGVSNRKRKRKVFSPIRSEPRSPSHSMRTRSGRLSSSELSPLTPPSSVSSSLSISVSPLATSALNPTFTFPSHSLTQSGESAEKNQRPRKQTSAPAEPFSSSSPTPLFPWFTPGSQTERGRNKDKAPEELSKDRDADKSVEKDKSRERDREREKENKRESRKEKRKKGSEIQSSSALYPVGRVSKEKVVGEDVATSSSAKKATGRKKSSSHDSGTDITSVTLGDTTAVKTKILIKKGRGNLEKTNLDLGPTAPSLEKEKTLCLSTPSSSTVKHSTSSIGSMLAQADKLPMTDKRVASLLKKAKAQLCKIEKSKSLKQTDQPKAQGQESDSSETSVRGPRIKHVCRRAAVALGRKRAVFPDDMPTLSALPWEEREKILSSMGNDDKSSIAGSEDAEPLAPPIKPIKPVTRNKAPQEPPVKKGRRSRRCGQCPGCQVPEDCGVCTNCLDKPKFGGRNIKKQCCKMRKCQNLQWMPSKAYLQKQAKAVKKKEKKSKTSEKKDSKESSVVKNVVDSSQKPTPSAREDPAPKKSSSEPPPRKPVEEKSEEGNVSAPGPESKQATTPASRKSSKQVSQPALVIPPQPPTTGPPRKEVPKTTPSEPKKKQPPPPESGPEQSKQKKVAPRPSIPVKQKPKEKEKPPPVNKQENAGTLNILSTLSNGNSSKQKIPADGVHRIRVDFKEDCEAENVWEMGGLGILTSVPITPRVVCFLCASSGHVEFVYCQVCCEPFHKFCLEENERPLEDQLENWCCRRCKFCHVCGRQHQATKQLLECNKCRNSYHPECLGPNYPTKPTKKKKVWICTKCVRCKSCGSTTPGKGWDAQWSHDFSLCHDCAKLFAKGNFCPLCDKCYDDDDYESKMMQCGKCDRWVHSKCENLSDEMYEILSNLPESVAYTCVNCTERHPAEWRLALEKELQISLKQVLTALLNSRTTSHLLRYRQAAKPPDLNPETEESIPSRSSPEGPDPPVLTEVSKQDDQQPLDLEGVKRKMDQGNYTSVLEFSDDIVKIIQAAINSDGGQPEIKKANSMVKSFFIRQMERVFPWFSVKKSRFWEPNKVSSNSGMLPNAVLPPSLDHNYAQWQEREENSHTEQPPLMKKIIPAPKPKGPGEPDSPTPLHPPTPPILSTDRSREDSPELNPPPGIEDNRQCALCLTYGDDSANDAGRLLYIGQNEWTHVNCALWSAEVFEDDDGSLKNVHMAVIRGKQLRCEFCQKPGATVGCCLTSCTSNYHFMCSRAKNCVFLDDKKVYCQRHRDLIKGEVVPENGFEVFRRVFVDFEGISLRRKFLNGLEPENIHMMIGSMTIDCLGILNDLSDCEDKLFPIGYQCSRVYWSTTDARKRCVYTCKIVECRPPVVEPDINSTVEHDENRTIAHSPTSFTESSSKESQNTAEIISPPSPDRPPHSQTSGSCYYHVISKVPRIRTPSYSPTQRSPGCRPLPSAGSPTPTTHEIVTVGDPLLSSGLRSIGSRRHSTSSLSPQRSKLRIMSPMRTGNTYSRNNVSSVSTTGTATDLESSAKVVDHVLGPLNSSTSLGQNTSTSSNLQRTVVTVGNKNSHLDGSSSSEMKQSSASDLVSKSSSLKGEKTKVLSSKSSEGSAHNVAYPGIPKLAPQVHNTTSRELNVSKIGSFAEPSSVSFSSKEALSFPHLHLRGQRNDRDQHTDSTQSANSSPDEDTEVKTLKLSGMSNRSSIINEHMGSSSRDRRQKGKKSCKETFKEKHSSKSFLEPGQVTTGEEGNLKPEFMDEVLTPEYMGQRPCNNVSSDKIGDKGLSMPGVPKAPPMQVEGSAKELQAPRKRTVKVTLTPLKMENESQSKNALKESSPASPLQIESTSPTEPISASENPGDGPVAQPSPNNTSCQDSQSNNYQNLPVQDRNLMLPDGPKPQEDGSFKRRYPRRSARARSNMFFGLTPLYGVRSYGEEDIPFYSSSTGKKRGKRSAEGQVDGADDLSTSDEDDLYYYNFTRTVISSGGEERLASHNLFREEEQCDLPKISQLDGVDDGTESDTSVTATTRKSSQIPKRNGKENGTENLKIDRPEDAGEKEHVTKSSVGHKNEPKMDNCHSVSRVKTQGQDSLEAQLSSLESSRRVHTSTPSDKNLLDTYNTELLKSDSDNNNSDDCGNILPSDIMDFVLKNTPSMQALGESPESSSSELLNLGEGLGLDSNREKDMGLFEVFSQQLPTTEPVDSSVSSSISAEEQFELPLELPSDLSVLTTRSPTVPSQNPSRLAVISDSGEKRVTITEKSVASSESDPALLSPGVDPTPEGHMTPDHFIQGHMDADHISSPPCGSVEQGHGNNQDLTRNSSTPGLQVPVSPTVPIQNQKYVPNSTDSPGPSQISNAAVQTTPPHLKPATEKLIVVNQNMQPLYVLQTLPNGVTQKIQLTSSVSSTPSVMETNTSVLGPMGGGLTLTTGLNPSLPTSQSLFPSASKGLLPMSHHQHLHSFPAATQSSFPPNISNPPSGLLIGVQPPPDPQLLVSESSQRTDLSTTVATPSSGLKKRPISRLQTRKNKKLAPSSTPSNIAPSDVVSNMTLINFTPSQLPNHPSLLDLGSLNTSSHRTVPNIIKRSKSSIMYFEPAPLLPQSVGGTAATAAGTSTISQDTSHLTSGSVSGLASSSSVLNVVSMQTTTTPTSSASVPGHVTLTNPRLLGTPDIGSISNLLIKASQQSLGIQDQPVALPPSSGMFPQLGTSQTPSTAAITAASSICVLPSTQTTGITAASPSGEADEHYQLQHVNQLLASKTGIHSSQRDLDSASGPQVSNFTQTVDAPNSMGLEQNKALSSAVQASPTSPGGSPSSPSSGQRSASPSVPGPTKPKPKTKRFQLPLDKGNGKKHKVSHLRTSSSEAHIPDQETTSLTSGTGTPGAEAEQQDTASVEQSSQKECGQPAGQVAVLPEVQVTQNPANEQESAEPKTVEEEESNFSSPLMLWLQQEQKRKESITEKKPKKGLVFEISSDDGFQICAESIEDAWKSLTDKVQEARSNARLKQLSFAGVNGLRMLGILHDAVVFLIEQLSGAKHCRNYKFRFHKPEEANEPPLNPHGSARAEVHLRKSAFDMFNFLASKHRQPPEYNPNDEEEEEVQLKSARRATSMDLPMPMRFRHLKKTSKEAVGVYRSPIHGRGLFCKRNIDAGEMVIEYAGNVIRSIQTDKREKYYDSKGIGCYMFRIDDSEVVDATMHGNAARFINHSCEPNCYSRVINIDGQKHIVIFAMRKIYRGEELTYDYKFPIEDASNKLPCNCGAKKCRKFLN
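Steps: dispense CXXC domain solution (7 uM) → pin compounds or unlabeled HOX-A9 DNA control → 5 min ambient → add FLSN-HOX-A9 solution (50 nM) → spin → 30 min ambient → fluorescence polarization. Tris pH 7.5/NaCl/DTT/BSA buffer.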
ClpP mod: qHTS Assay for Activators of ClpP; purified B. subtilis ClpP, FRET peptide cleavage, 20 min; Potency, µM (top dose mostly 57.5 µM), inactives show at the top dose activity change, negative = active; 1.9% of 340,000 active; AID 651965, 2013; active = well fitted falling curve with a large enough effect; inconclusive = small, poorly fitted or top-dose-only effect; inactive = no such curve, though single readings can be large or run the other way; note: potency is the fitted concentration of half-maximal effect; the source files actives as falling curves though it sought activators and does not explain the sign; nearly all actives have a fitted effect of over 65% in size
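FRET quenching reversal measured ClpP activation: 10 microg/mL B. subtilis ClpP at pH 8 with the FRET-FV decapeptide, read at 430 nm after 320 nm excitation. The 20-min minus 0-min signal was scaled between DMSO/no-enzyme wells and ADEP (5.8 microM final).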
Epigenetic derep: regulators of epigenetic silencing causing reporter derepression in mouse cells; murine LDR cells, GFP reporter derepression, 30 h; Potency, µM (top dose mostly 53.9 µM), for inactives: at the highest dose GFP activation, hits mostly activators; 0.2% of 280,000 active; AID 1865; active = well fitted activation curve with a large enough effect; inconclusive = small, poorly fitted or top-dose-only effect; note: potency is the fitted concentration of half-maximal effect; % of control where 0% means no effect; nearly all actives have a fitted effect of over 60% in size
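Readout is the number of GFP-expressing murine LDR cells, counted by cytometry following washing. Cells were treated with compound for 30 h at 37 C; the stably integrated CMV-GFP locus is normally silent.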
Menin MLL FP TR: inhibitors of human menin-MLL interaction, mutant MLL peptide; O00255; Menin + Texas Red MLL mutant peptide, fluorescence polarization; Potency, µM (highest dose often 61.6 µM), without a hit: at the highest dose FP activity change, negative = inhibition, actives largely listed as inhibitors; 0.23% of 270,000 active; AID 1768; active = well fitted inhibition curve with a large enough effect in the polarisation, with a control signal flat, not every such curve was filed as active; inconclusive = small, poorly fitted or top-dose-only effect, or effect the other way, or a change in a side signal; inactive = no such curve, though single readings can be large or run the other way; the % refers to the polarisation; note: potency is the fitted concentration of half-maximal effect; % of control where 0% means no effect
PINK1 modulator: modulators of PINK1 expression; 0.2% of 410,000 active; Potency, µM (highest dose often 76.6 µM), for inactives: at the top dose activation (PINK1 increase), actives largely listed as activators; PINK1 immunofluorescence, high-content cytometry, 24 h; active = well fitted activation curve with a large enough effect; inconclusive = small, poorly fitted or top-dose-only effect; cell line not stated here; note: potency is the fitted concentration of half-maximal effect; % of control where 0% means no effect; nearly all actives have a fitted effect of over 65% in size
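A stable cell line was treated with compounds at 5 concentrations for 24 hours, with CCCP as control. PINK1 levels and mitochondrial localization were measured by immunofluorescence with mitochondrial, cell and nuclear markers after fixation, read by laser-scanning cytometry.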
Numbers without * were called inactive; ? = inconclusive; . = no result given; [ ] = dose if it differs, or a comment.

SMILES | Menin-MLL FL inh | CXXC DNA block | ClpP mod | Epigenetic derep | Menin MLL FP TR | PINK1 modulator
COc1ccccc1/C=C/C(=O)OCCN1CCOCC1 | -3 | -5% | 25µM* | 3% | -11% | 0%
CSc1nc(SCC(=O)NC(c2ccccc2)c2ccccc2)c2c3c(sc2n1)CN(C)CC3 | 8 | 14% | 28µM* | 0% | -23% | 10%[38.3 µM]
CC(C)Sc1nc(NCc2ccco2)c2c3c(sc2n1)COC(C)(C)C3 | 10 | 12% | 28µM* | -7% | 4% | 2%
CCOC(=O)c1c(NC(=O)C2CCCO2)sc(C(N)=O)c1C (stereo unspecified) | 2 | 2% | 28µM* | -1% | 17% | -2%
Cc1ccc(C)c(C(=O)N2CCC(C3(c4ccccn4)NC(=O)N(CC4CCCO4)C3=O)CC2)c1 (stereo unspecified) | . | . | . | . | . | -1%
Cc1ccc(N2C(=O)CC(NNc3nc4ccccc4s3)C2=O)cc1C (stereo unspecified) | 4 | -5% | 13µM* | -1% | ? | 11%
CC1CCN(C(=O)COC(=O)C2CCN(S(=O)(=O)c3c(Cl)cccc3Cl)CC2)CC1 | . | . | ? | . | . | 6%
COc1ccc(CCn2c(N)c(C(=O)NCc3ccco3)c3nc4ccccc4nc32)cc1 | 7 | 4% | 32µM* | 0% | ? | -3%
CC(=O)c1ccc(NC(=O)CCCN2C(=O)/C(=C/C(C)=C/c3ccccc3)SC2=S)cc1 | 10 | 27% | 1% | 1% | 3% | 22µM*
Cc1ccc(S(=O)(=O)NNC(=O)c2ccc(C(=O)N(c3ccccc3)c3ccccc3)cc2)cc1 | . | . | -28% | . | . | 0%
CCCOc1ccc(-c2nnc(-c3ccncc3)o2)cc1 | 3 | -11% | ? | 0% | -9% | -1%
COc1ccc(CC(=O)N2CCN(C(=O)Cc3ccc(OC)cc3)CC2)cc1 | 1 | -6% | -5% | -1% | -29% | -2%
CC(NC(=O)c1ccccc1NS(C)(=O)=O)c1ccccc1 (stereo unspecified) | 1 | -1% | 16µM* | -2% | -21% | -3%
CN(Cc1ccccc1)C(=O)C1CCCN(Cc2ccc(Cl)cc2)C1 (stereo unspecified) | 5 | 2% | 11µM* | -1% | -11% | -1%
N#CC1(C#N)COC23CCCCC2C1(C#N)C(=N)O3 (stereo unspecified) | ? | -20% | ? | -2% | 28µM* | 1%
COc1cccc(-c2nc3ccccc3s2)c1 | 0 | -4% | 28µM* | 0% | 0% | ?
O=C(CSc1ccc(-c2cccnc2)nn1)Nc1ccccc1F | 2 | 0% | -4% | . | 13% | 1%
C/C(=N\NC(=O)c1ccc(C)cc1C)c1ccc2c(c1)Nc1ccccc1S2 | 13 | 23% | 6% | 3% | ? | 6%
COc1ccc(-c2sc3ccccc3c2-c2ccc(OCCN3CCCCC3)cc2)cc1 | . | . | 28µM* | . | . | 12%
CCc1nc2cc(C(=O)N3CCC[C@H]3C(=O)OC)cc(NC(=O)c3ccccc3OC)c2n1C | . | . | . | . | . | 0%
COc1ccc(C(=O)NCCc2ccccc2)cc1OC | -1 | 0% | 0% | . | -10% | 0%
O=C(CCCN1C(=O)/C(=C\c2ccccc2)SC1=S)Nc1ccc(C(=O)O)cc1 | 4 | -1% | . | . | ? | 0%
O=C(NCC(O)CO)c1ccc2[nH]c3ccccc3c2c1 (stereo unspecified) | 5 | -6% | 28µM* | -2% | 17% | -2%
CCCC[C@H](O)c1ccccc1 | 0 | 6% | . | . | -5% | .
CC1(C(=O)Nc2ccc3c(c2)OCO3)CCN1Cc1cccc2c1OCO2 (stereo unspecified) | . | . | 0% | . | . | 2%
Cc1n[nH]c(=S)c2nn(-c3ccccc3F)c(C)c12 | ? | 14% | -1% | 1% | . | 0%
CCCCCCc1cc2cc(S(=O)(=O)c3ccc(F)c(Cl)c3)c(=O)oc2cc1O | ? | 11% | 62% | -1% | ? | 13µM*
CCOc1cc(CNc2ccc(N3CCCCC3)cc2)cc(Br)c1OCC(=O)NC(C)(C)C | 2 | 4% | 1% | -1% | -16% | 14µM*
